# uPA generation: qHTS for Inhibitors of Cell Surface uPA Generation; Potency, µM (titrated, usually from 38.3 µM), for inactives: top-dose activity change, negative = inhibition, usual class: inhibitors; cell surface uPA generation assay, qHTS; AID 540303, 2011; hit rate 0.31% among 330,000; active means well fitted inhibition curve with a large enough effect; inconclusive means small, poorly fitted or top-dose-only effect; inactive means no such curve, though single readings can be large or run the other way; tested in mouse RAW 264.7 cells; further: on the % scale 0 is the no-effect control and ±100 the full control effect; nearly all actives have a fitted effect of over 55% in size
# Chronic BCR inh: qHTS Assay to Find Inhibitors of Chronic Active B-Cell Receptor Signaling; ABC-DLBCL IkBa-CBG/CBR reporter, luminescence ratio, 4 h; hit rate 0.05% among 340,000; Potency, µM (top dose mostly 46.1 µM), without a hit: at the top dose activity change, negative = inhibition, actives largely listed as inhibitors; active means well fitted inhibition curve with a large enough effect in the signal ratio, with a control signal flat, not every such curve was filed as active; inconclusive means small, poorly fitted or top-dose-only effect, or effect the other way, or a change in a side signal; the % refers to the signal ratio;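 further: plate controls were basal doxycycline-induced cells for no effect and cells given 10 µM MG132 for full effect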
#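 Compounds up to 46 uM were incubated four hours with TMD8 cells whose green CBG68 luciferase is fused to IkappaBalpha; red CBR luminescence normalised the signal, and concentration-effect curves were fitted to fusion, red and ratio data.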
# VP16 counter: VP16 counterscreen qHTS for inhibitors of ROR gamma transcriptional activity; Drosophila S2 Gal4-VP16 UAS-luciferase, luminescence, 20 h; Potency, µM (titrated, usually from 53.6 µM), without a hit: at the top dose activity, negative = inhibition, usual class: inhibitors; hit rate 3.5% among 310,000;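 further: Gal4-VP16 expression switched on by copper sulfate through the metallothionein promoter; on the % scale 0 is the no-effect control and ±100 the full control effect; nearly all actives have a fitted effect of over 50% in size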
# Mito fusion act: qHTS Assay for Small Molecule Inhibitors of Mitochondrial Division or Activators of Mitochondrial Fusion; S. cerevisiae fusion-defective mutant growth rescue, CellTiterGlo 48 h; Potency, µM (highest dose often 46.1 µM), without a hit: at the highest dose growth rescue (activation), actives largely listed as activators; hit rate 0.23% among 320,000; further: % of control where 0% means no effect; nearly all actives have a fitted effect of over 45% in size
#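 Read-out: ATP-based luminescence (CellTiterGlo, 10 min ambient) reporting growth of fusion-defective ts yeast after 48 hours at 37C on glycerol/ethanol YPEG medium in the presence of compound.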
# a7 integrin act: qHTS for Activators of Integrin-Mediated Alleviation for Muscular Dystrophy; Potency, µM (series often up to 38.3 µM), without a hit: at the top dose activation, actives largely listed as activators; AID 624291, 2012; alpha7betagal myoblasts, beta-gal FDG fluorescence, 48 h; hit rate 0.064% among 350,000;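 further: 100% = response of the positive control SU9516; nearly all actives have a fitted effect of over 60% in size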
#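 Alpha7betagal+/- myoblasts (passage 13) were plated 16-24 hr, then exposed to compounds (1:260 dilution of DMSO stock) for 48 hours at 37C. After MPER lysis, β-galactosidase reporter activity was read as FDG fluorescence (ex 480/em 540) after 30 minutes.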
# RORg inh: qHTS for inhibitors of ROR gamma transcriptional activity; Nuclear receptor ROR-gamma (Mus musculus), P51450; Drosophila S2 Gal4-RORgamma UAS-luciferase reporter, 20 h; Potency, µM (titrated, usually from 53.6 µM), for inactives: at the highest dose activity change, negative = inhibition, actives largely listed as inhibitors; hit rate 5.4% among 310,000; further: on the % scale 0 is the no-effect control and ±100 the full control effect; nearly all actives have a fitted effect of over 60% in size
# Target sequence (P51450 whole entry, looked up, the tested form may be a part): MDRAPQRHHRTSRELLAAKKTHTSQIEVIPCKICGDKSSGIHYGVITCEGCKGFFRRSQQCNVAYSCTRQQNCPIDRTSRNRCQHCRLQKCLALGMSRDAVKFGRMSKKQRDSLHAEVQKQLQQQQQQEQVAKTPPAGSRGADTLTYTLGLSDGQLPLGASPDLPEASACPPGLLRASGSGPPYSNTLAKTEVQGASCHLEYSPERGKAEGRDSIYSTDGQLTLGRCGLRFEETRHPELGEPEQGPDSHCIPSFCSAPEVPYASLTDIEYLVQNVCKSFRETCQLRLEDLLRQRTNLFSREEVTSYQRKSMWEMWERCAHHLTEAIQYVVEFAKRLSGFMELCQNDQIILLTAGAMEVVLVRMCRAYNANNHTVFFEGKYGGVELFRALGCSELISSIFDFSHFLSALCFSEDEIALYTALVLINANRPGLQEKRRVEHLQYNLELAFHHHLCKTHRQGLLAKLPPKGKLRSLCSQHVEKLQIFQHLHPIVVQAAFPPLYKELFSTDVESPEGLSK
#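 Using a luciferase readout, inhibitors were identified by reduced reporter activity in Drosophila cells coexpressing a copper-inducible Gal4–ROR gamma fusion and UAS-driven Photinus luciferase, incubated 20 hr after 700 uM copper sulfate.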
# An asterisk follows results filed as active; u = inconclusive; x = not tested or not shown; [ ] = another dose, or the depositor's remark. The list is not random: actives were taken first. Their share in the collection is about 5.5%. Unless noted, the call rests on the fitted dose curve; in most records, active means well fitted curve in the direction sought with a large enough effect; inconclusive means small, poorly fitted or top-dose-only effect, or another doubt; inactive means no such curve, though single readings can be large; an effect the other way counts as inactive or inconclusive. Potency means the concentration at half of the fitted maximal effect.
SMILES,uPA generation,Chronic BCR inh,VP16 counter,Mito fusion act,a7 integrin act,RORg inh
CCN(C(=O)COC(=O)/C(=C/c1ccccc1)n1nnnc1C)C1CCCCC1,-12%,u,x,-29%,-40%,x
CCCCNC(=S)N/N=C/c1ccc(C)s1,-3%,-6%,2.5µM*,-4%,-5%,1µM*
N#CC1=C(N)Oc2c(ccc3cccnc23)C1c1ccccc1 (centres undefined),1.3µM*,u,-4%,6%,-35%,-25%
Cc1ccc(NC(=O)NCCSc2ccc(C)cc2)cc1,2%,u,-7%,2%,0%,25%
Cc1cc(C(=O)N2CCN(S(=O)(=O)c3ccccc3F)CC2)c(C)o1,-8%,-6%,7%,-4%,6%,13µM*
CCc1c(C(=O)NNC(=S)NCC(C)C)csc1C,x,x,18µM*,-1%,-7%[7.66 µM],1.8µM*
O=C(COc1ccccc1)NNc1nc2c(F)cccc2s1,4%,8%,-2%,-2%,-10%,5µM*
CC(Oc1ccc2ccc(=O)oc2c1)C(=O)NC1CCN(Cc2ccccc2)CC1 (centres undefined),-11%,-5%,1%,7%,u,-23%
Cc1ccccc1C(=O)N/N=C1\SCC(=O)N1Cc1ccco1,0%,-11%,u,3%,31%,-20%
COc1cc(-n2c(-c3ccccc3)n[nH]c2=S)c(OC)cc1Cl,0%,-3%,-8%,5%,-20%,5µM*
Cc1nn(C(C)C(=O)NNC(=S)Nc2ccc(F)cc2)c(C)c1[N+](=O)[O-] (centres undefined),18%,-5%,-13%,1%,31%,u
CC1CCN(S(=O)(=O)c2cccc(C(=O)Nc3nccs3)c2)CC1,x,-2%,u,9%,-5%,11µM*
CSc1nc(N)nc2c1ncn2CC(=O)NCc1ccc2[nH]ccc2c1,-4%,-7%,x,x,0%,x
CC(=O)C1CCC2C3CC=C4CC(O)CC[C@@]4(C)C3CC[C@]12C (some centres undefined),x,x,3%,x,x,-39%
